# SARS PLP yeast = inhibitors of SARS-CoV papain-like protease in yeast | S. cerevisiae expressing SARS-CoV PLpro, growth rescue | Potency, µM (titrated, usually from 32.9 µM), inactives show at the highest dose activity, positive = growth rescue, actives largely listed as activators | 330,000 tested, 0.19% active | AID 485353; calls by dose curve; note: potency is the fitted concentration of half-maximal effect; 0% is about no effect; nearly all actives have a fitted effect of over 55% in size
# NS1 function inh = influenza NS1 inhibition; Potency, µM (highest dose often 46.1 µM), for inactives: top-dose activity, positive = more growth; 270,000 tested, 0.4% active; AID 2326; calls by dose curve; note: potency is the fitted concentration of half-maximal effect; actives are rising curves; nearly all actives have a fitted effect of over 50% in size
#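 In this qHTS, NS1 from influenza A is expressed in budding yeast, where it slows growth. Cells are switched from glucose to 2% galactose medium (pH 6.0, -URA), treated with compound, and growth recovery is read at OD600.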
# Pf growth 48h = P. falciparum growth inhibition at 48 hours (one generation); Potency, µM (highest dose often 28.7 µM), for the others: at the highest dose activity change, negative = inhibition, most hits filed as inhibitors; 310,000 tested, 5.9% active; P. falciparum luciferase growth in erythrocytes, 48 h; AID 504832; note: potency is the fitted concentration of half-maximal effect; % is set by controls: 0 for no effect and ±100 for the full control effect
#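 Luciferase-expressing parasites in RBCs, 2% Hct / 0.1% parasitemia final; RPMI 1640 + 0.5% Albumax; 37 C, 5% CO2, one generation; luminescence read-out, lower signal = inhibition.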
# Pf growth 96h = inhibits malaria parasite growth, 96 h. P. falciparum luciferase reporter growth, 96 h. Potency, µM (highest dose often 28.7 µM), inactives show top-dose activity change, negative = inhibition, actives largely listed as inhibitors. 320,000 tested, 6.9% active. AID 504834; note: potency is the fitted concentration of half-maximal effect; % is set by controls: 0 for no effect and ±100 for the full control effect
#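 96 h incubation, 37 C, 5% CO2, of luciferase-reporter P. falciparum-infected RBCs (2% hematocrit, 0.05% parasitemia final) with test compounds; endpoint luminescence.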
# Cycloheximide cs = counter-screen for Shiga toxin inhibitors: cycloheximide protein synthesis inhibition; cell reporter, cycloheximide protein synthesis inhibition counterscreen; max response, %; 300,000 tested, 12% active; AID 2314; in the data active = max response mostly above about 13%, no sharp cut-off; inactive = mostly below about 14%; note: read at 38.3 µM for the half of the compounds with a filed dose; 0% is about no effect
# Shiga inhibitor = inhibitors of Shiga toxin in Vero cells; inhibition, % at 38.7 µM; AID 2315; Vero cells, Shiga toxin protein synthesis inhibition reporter; 290,000 tested, 9.2% active; in the data active = inhibition mostly above about 28%, no sharp cut-off; inactive = mostly below about 43%; note: 0% is about no effect
# * = called active by the depositor; ? = inconclusive; . = not tested or not shown. Sampled rows, rich in hits. Any-hit rate of the full collection: about 21%. Unless noted, calls come from the whole dose curve; as a rule, active = well fitted inhibition curve with a large enough effect; inconclusive = small, poorly fitted or top-dose-only effect, or another doubt; inactive = no such curve, though single readings can be large or run the other way.
SMILES,SARS PLP yeast,NS1 function inh,Pf growth 48h,Pf growth 96h,Cycloheximide cs,Shiga inhibitor
COc1ccccc1N1CCN(C(=O)C(=O)c2cn(CC(=O)N3CCCCCC3)c3ccccc23)CC1,-2%,6%,9.3µM*,7.4µM*,0,-14
Oc1cc(-c2cccnc2)cc2cccnc12,5%,.,7.4µM*,4.1µM*,.,.
Cc1ccc2nc(C)c3c(c2c1)OC(C(C)(Cl)Br)C3 (stereo not drawn),-2%,-44%,13µM*,?,-4,-4
Cc1cc(Nc2ccc(Br)cc2)nc(-c2ccccc2O)n1,-2%,-3%,97%,-10%,14,18
CCCc1ccc(C(=O)NNc2ccc(F)cc2)cc1,-3%,-55%,5%,22%,17*,35
COCCCNC(=O)c1ccc(-c2csc(C)n2)cc1,-4%,.,361%,-13%,38*,90*
Cc1ccc(S(=O)(=O)N2CCN(C(C)C(=O)NCC(C)c3ccccc3)CC2)cc1 (stereo not drawn),-1%,.,.,.,.,.
CCCn1c(=O)c(C(=O)NCCc2ccc(Cl)cc2)c(O)c2ccccc21,4%,-11%,-12%,154%,-2,0
O=C(/C=C/c1ccc(F)cc1)NC(=S)Nc1ccccc1,0%,3%,22%,14%,13,34*
Cc1ccccc1N1C(=O)C2C3CC(=O)C(c4ccccc43)C2C1=O (stereo not drawn),1%,-4%,44%,106%,-2,-3
CC1CCN(C(=O)CSc2nnc(CSc3ncccn3)n2C)CC1,-2%,1%,-3%,-6%,-3,-6
Cc1cc(CNC(=O)CCc2nnc(CCCc3ccccc3)o2)nn1C,0%,2%,-4%,?,37*,33*
CCCC(c1nnnn1Cc1ccc(OC)cc1)N1CCN(c2ccccc2)CC1 (stereo not drawn),-3%,-51%,13µM*,-26%,-2,-8
CCCCCCCC(O)CC(CC1CCCCC1)C(=O)NN (stereo not drawn),-13%,0%,?,?,0,-8
CCCCC(=O)Nc1cccc(NC(=O)c2ccc3c(c2)OCO3)c1,2%,-6%,8%,54%,14*,12
OC(COc1ccc(OCC(O)CN2CCCCC2)cc1)CN1CCCCC1 (stereo not drawn),10%,11%,?,-26%,-1,.
CC(NC(=O)CCc1nnc(-c2ccccc2)o1)c1ccccc1 (stereo not drawn),-1%,-3%,0%,?,35*,124*
CCSc1nnc(NC(=O)CSc2nnc(C)c(=O)n2N)s1,0%,.,-10%,15%,2,-2
O=C(/C=C/c1ccccc1)NC(=S)Nc1ccc(N2CCOCC2)cc1,13%,9%,5%,-15%,-2,10
Cc1cccc(C)c1NC(=O)CSc1ncnc2nc[nH]c12,1%,-16%,7%,10%,-3,-10
CC(=O)OC(C(=O)NCc1ccco1)c1ccncc1 (stereo not drawn),-4%,2%,18%,-12%,-6,4
COc1ccc(-c2cn(CCCOCc3ccccc3)nn2)cc1,-14%,-32%,?,?,16*,25*
CCCC(=O)Nc1cccc(NC(=O)c2ccc3c(c2)OCCO3)c1,-2%,-65%,47%,?,23*,64*
Cc1cccc(C(=O)NCCc2csc(C)n2)c1,-12%,3%,13%,16%,0,14
O=C(Nc1cc(S(=O)(=O)N2CCCCC2)ccc1N1CCCCC1)C1CC1,-1%,-7%,10µM*,?,2,4
SMILES,SARS PLP yeast,NS1 function inh,Pf growth 48h,Pf growth 96h,Cycloheximide cs,Shiga inhibitor
Cc1ccc(OCC(=O)Nc2cc(S(=O)(=O)N3CCCCC3)ccc2C)c([N+](=O)[O-])n1,-9%,-4%,2%,-16%,-2,6
CCSc1ccc(-c2nn(-c3ccccc3)cc2/C=C(/C#N)C(=O)NCCCOC)cc1,9%,0%,1.9µM*,?,-4,-7
CCCCCc1ccc(-c2cn(CCCOCc3ccccc3)nn2)cc1,-6%,-9%,30%,-51%,-2,-3
C/C(CC(=O)Nc1ccc(Br)cc1)=N\NC(=O)c1cccc(O)c1,1%,25%,?,?,44*,69*
COC(=O)C1=C[C@@H](C(=O)OC)C2C3=C(C(=O)[C@@]2(C)NC(=O)c2ccccc2)[C@H](c2ccccc2)n2c(=O)n(-c4ccccc4)c(=O)n2[C@@H]3C1 (stereo partly drawn),.,.,.,.,-4,2
COc1ccc(C(=O)N/N=C(\C)CC(=O)Nc2ccc3c(c2)OCO3)cc1,0%,-6%,-1%,14%,37*,55*
CN(C)CCCNC(=O)c1cc(Br)ccc1O,-1%,2%,-4%,0%,2,5
COCCNC(=O)c1ccc(-c2csc(C)n2)cc1,-1%,.,239%,-1%,23*,89*
O=[N+]([O-])c1cccc(-c2nn(-c3ccccc3)cc2CO)c1,-3%,1%,15%,0.47µM*,12*,27
Cc1nc(-c2ccc(C(=O)NCCO)cc2)cs1,3%,.,177%,116%,37*,40
CC1CC(C)CN(C(C)C(=O)Nc2cc(S(=O)(=O)N3CCCCC3)ccc2Cl)C1 (stereo not drawn),3%,.,.,.,.,.
CCC(C)NC(=O)c1ccc(C(=O)c2ccccc2)cc1 (stereo not drawn),3%,.,25%,-16%,40*,71*
O=C1CCSc2ccc(Cl)cc2N1Cc1ccc(Cl)cc1,-7%,3%,?,15µM*,-5,-7
CN1CCCC(CC2c3ccccc3Sc3ccccc32)C1 (stereo not drawn),.,.,9.3µM*,?,.,.
CCCC(=O)Nc1cccc(NC(=O)c2ccc(C)c([N+](=O)[O-])c2)c1,5%,-6%,31%,19%,-1,21
CN(C)c1ccc(-c2ccc3c(=O)c4ccccc4n(C)c3c2)cn1,-4%,-42%,85%,129%,58*,87*
Cc1cccc(C(=O)OCC(=O)N2CCN(C(=O)c3ccco3)CC2)c1O,-3%,.,.,.,.,.
O=C(O)/C=C/C(=O)Nc1ccc(Oc2ncnc3cc(Cl)ccc23)nc1,-7%,0%,40%,46%,26*,58*
Cc1cnc(C(=O)OCC(=O)N2CCN(C(=O)c3ccco3)CC2)cn1,5%,11%,-1%,5.2µM*,-1,1
COc1ccc(OCC(=O)Nc2ccc3oc(=O)ccc3c2)cc1,0%,6%,?,9%,0,-15
O=C(COc1ccccc1)Nc1c2c(nn1-c1ccc(F)cc1)CS(=O)(=O)C2,-3%,7%,19%,53%,-3,-14
CCN(CC)C(=O)Oc1cc2c(-c3cc4cccc(OC)c4o3)cc(=O)oc2cc1C,?,5%,10µM*,10µM*,21,-3
CC1Cn2c(nnc2-c2ccccc2O)S1 (stereo not drawn),5%,3%,.,-6%,-2,-8
CC(Oc1ccc2c(=O)c(-c3ccc(Cl)cc3)c(C(F)(F)F)oc2c1)C(=O)O (stereo not drawn),0%,5%,10µM*,29%,-5,-2
c1cncc(-c2cc(-c3cc(-c4cccnc4)n[nH]3)[nH]n2)c1,.,22%,.,.,.,.
CCN(CC)CCOc1ccc(-c2nc3cc(Cl)ccc3s2)cc1,.,.,-90%,?,.,.
O=C(O)c1ccc(-c2ccc(-c3ccccc3)cc2)s1,-1%,-17%,101%,145%,23*,37
